Data published in PubChem BioAssay AID1159580 (chemical genetic matrix, 2015).
“And” between values parts separate entries of the source, which are not always exact repeats. Equal entries are not always repeated. In all, about 5,500 compounds went through this assay and about 2,000 (36%) were called active. Roughly 18% stayed inconclusive and do not appear here. No stated cut-off is given here; in the data, active means normalized growth mostly below about 0.91 (no sharp cut-off); inconclusive means no clear call, values can overlap the other calls; inactive means mostly above about 0.92. The list shows a part of the results.

Assay: chemical genetic growth profiling, strain panel (AID 1159580);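 further: tested at 20 µM; growth read once vehicle control cultures reached saturation at 30 °C; 1 = growth at the plate median or of vehicle wells; lower values mean less growth of the strain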
Settings: growth OD

Measured: normalized growth

COc1ccc2[nH]cc(CCNC(C)=O)c2c1
inactive: S. cerevisiae deletion strains, locus YJR075W, strain HOC1, hits give low values 1.07 | S. cerevisiae deletion strains, locus YKL009W, strain mrt4, hits give low values 1.01 | S. cerevisiae deletion strains, locus YKL068W, hits give low values 1.01 | S. cerevisiae deletion strains, locus YKL085W, strain MDH1 (second series), hits give low values 1.01 | S. cerevisiae deletion strains, locus YKL085W, strain MDH1, hits give low values 1.01 | S. cerevisiae deletion strains, locus YKL160W, strain elf1, hits give low values 0.979 | S. cerevisiae deletion strains, locus YKL190W, strain CNB1, hits give low values 1 | S. cerevisiae deletion strains, locus YKR001C, strain vps1, hits give low values 1.03 | S. cerevisiae deletion strains, locus YKR026C, strain gcn3, hits give low values 0.97 | S. cerevisiae deletion strains, locus YKR091W, strain srl3, hits give low values 0.969 | S. cerevisiae deletion strains, locus YLL001W, strain dnm1, hits give low values 0.971 | S. cerevisiae deletion strains, locus YLL026W, hits give low values 0.979 | S. cerevisiae deletion strains, locus YLL041C, strain sdh2, hits give low values 0.977 | S. cerevisiae deletion strains, locus YLR027C, strain aat2, hits give low values 0.975 | S. cerevisiae deletion strains, locus YLR039C, strain RIC1, hits give low values 1.04 | S. cerevisiae deletion strains, locus YLR058C, strain SHM2, hits give low values 1.01 | S. cerevisiae deletion strains, locus YLR102C, strain apc9, hits give low values 1.03 | S. cerevisiae deletion strains, locus YLR113W, strain HOG1, hits give low values 1 | S. cerevisiae deletion strains, locus YLR221C, strain rsa3, hits give low values 0.969 | S. cerevisiae deletion strains, locus YLR258W, strain gsy2, hits give low values 0.973 | S. cerevisiae deletion strains, locus YLR262C, strain YPT6 (second series), hits give low values 0.987 | S. cerevisiae deletion strains, locus YLR262C, strain YPT6, hits give low values 1.02 | S. cerevisiae deletion strains, locus YLR268W, strain sec22, hits give low values 1.03 | S. cerevisiae deletion strains, locus YLR320W, strain mms22, hits give low values 0.955 | S. cerevisiae deletion strains, locus YLR330W, strain CHS5, hits give low values 1.01 | S. cerevisiae deletion strains, locus YLR342W, strain FKS1 (second series), hits give low values 1.01 | S. cerevisiae deletion strains, locus YLR342W, strain FKS1, hits give low values 0.983 | S. cerevisiae deletion strains, locus YLR357W, strain rsc2, hits give low values 0.93 | S. cerevisiae deletion strains, locus YLR370C, strain arc18, hits give low values 0.974 | S. cerevisiae deletion strains, locus YLR371W, strain rom2, hits give low values 1.02 | S. cerevisiae deletion strains, locus YLR384C, strain iki3, hits give low values 0.951 | S. cerevisiae deletion strains, locus YLR418C, strain cdc73, hits give low values 1.05 | S. cerevisiae deletion strains, locus YML016C, strain PPZ1, hits give low values 1.01 | S. cerevisiae deletion strains, locus YML032C, strain rad52, hits give low values 1.03 | S. cerevisiae deletion strains, locus YML120C, strain ndi1, hits give low values 0.982 | S. cerevisiae deletion strains, locus YML124C, strain tub3, hits give low values 1.02 | S. cerevisiae deletion strains, locus YMR058W, strain fet3, hits give low values 0.974 | S. cerevisiae deletion strains, locus YMR078C, strain ctf18, hits give low values 1.03 | S. cerevisiae deletion strains, locus YMR125W, strain sto1, hits give low values 0.956 | S. cerevisiae deletion strains, locus YMR129W, hits give low values 0.977 | S. cerevisiae deletion strains, locus YMR205C, strain PFK2, hits give low values 0.979 | S. cerevisiae deletion strains, locus YMR223W, strain ubp8, hits give low values 1.03 | S. cerevisiae deletion strains, locus YMR231W, strain pep5, hits give low values 0.957 | S. cerevisiae deletion strains, locus YMR263W, strain SAP30, hits give low values 1.01 | S. cerevisiae deletion strains, locus YMR307W, strain GAS1, hits give low values 1.05 and 0.978 | S. cerevisiae deletion strains, locus YNL067W, strain RPL9B, hits give low values 1.01 | S. cerevisiae deletion strains, locus YNL071W, strain lat1, hits give low values 0.975 | S. cerevisiae deletion strains, locus YNL128W, strain TEP1, hits give low values 1.02 | S. cerevisiae deletion strains, locus YNL153C, strain GIM3, hits give low values 1.01 | S. cerevisiae deletion strains, locus YNL175C, strain NOP13, hits give low values 1.02 | S. cerevisiae deletion strains, locus YNL183C, strain NPR1, hits give low values 0.942 | S. cerevisiae deletion strains, locus YNL197C, strain WHI3, hits give low values 1.01 | S. cerevisiae deletion strains, locus YNL209W, strain ssb2, hits give low values 0.971 | S. cerevisiae deletion strains, locus YNL224C, strain SQS1, hits give low values 1 | S. cerevisiae deletion strains, locus YNL233W, strain BNI4, hits give low values 1.02 | S. cerevisiae deletion strains, locus YNL248C, strain rpa49, hits give low values 0.968 | S. cerevisiae deletion strains, locus YNL250W, strain rad50, hits give low values 1.04 | S. cerevisiae deletion strains, locus YNL271C, strain bni1, hits give low values 1.05 | S. cerevisiae deletion strains, locus YNL298W, strain CLA4, hits give low values 1.03 | S. cerevisiae deletion strains, locus YNL307C, strain MCK1, hits give low values 1.04 | S. cerevisiae deletion strains, locus YNL322C, strain KRE1 (second series), hits give low values 0.968 | S. cerevisiae deletion strains, locus YNL322C, strain KRE1, hits give low values 1 | S. cerevisiae deletion strains, locus YNR049C, strain mso1, hits give low values 0.972 | S. cerevisiae deletion strains, locus YNR052C, strain pop2, hits give low values 1.03 | S. cerevisiae deletion strains, locus YOL006C, strain TOP1, hits give low values 1.07 | S. cerevisiae deletion strains, locus YOL012C, strain htz1 1.19 | S. cerevisiae deletion strains, locus YOL147C, strain pex11, hits give low values 1.02 | S. cerevisiae deletion strains, locus YOR001W, strain rrp6, hits give low values 0.988 | S. cerevisiae deletion strains, locus YOR061W, strain CKA2, hits give low values 1.01 | S. cerevisiae deletion strains, locus YOR069W, strain VPS5, hits give low values 0.997 | S. cerevisiae deletion strains, locus YOR070C, strain gyp1, hits give low values 0.988 | S. cerevisiae deletion strains, locus YOR080W, strain dia2, hits give low values 0.972 | S. cerevisiae deletion strains, locus YOR083W, strain WHI5 (second series), hits give low values 1.01 | S. cerevisiae deletion strains, locus YOR083W, strain WHI5, hits give low values 0.98 | S. cerevisiae deletion strains, locus YOR106W, strain vam3, hits give low values 0.982 | S. cerevisiae deletion strains, locus YOR136W, strain idh2, hits give low values 1.04 | S. cerevisiae deletion strains, locus YOR144C, strain elg1, hits give low values 1.02 | S. cerevisiae deletion strains, locus YOR184W, strain ser1, hits give low values 1.04 | S. cerevisiae deletion strains, locus YOR231W, strain MKK1, hits give low values 1.02 | S. cerevisiae deletion strains, locus YOR265W, strain rbl2, hits give low values 0.984 | S. cerevisiae deletion strains, locus YOR270C, strain vph1, hits give low values 0.966 | S. cerevisiae deletion strains, locus YOR290C, strain snf2, hits give low values 0.972 | S. cerevisiae deletion strains, locus YOR316C, strain cot1, hits give low values 1.03 | S. cerevisiae deletion strains, locus YPL051W, strain arl3, hits give low values 0.967 | S. cerevisiae deletion strains, locus YPL055C, strain LGE1, hits give low values 1.04 | S. cerevisiae deletion strains, locus YPL078C, strain atp4, hits give low values 0.977 | S. cerevisiae deletion strains, locus YPL106C, strain sse1, hits give low values 0.978 | S. cerevisiae deletion strains, locus YPL240C, strain hsp82, hits give low values 0.977 | S. cerevisiae deletion strains, locus YPL241C, strain CIN2, hits give low values 1 | S. cerevisiae deletion strains, locus YPL256C, strain CLN2, hits give low values 1.01 | S. cerevisiae deletion strains, locus YPR119W, strain clb2, hits give low values 1.02 | S. cerevisiae deletion strains, locus YPR141C, strain kar3, hits give low values 1.03 | S. cerevisiae deletion strains, locus YPR163C, strain tif3, hits give low values 1.02 | S. cerevisiae deletion strains, locus YPR167C, strain met16, hits give low values 1.03 | S. cerevisiae deletion strains, strain wtn01, hits give low values 1.02 | S. cerevisiae strains, strain wild type, hits give low values 1.01
